Results filed as inconclusive are left out. Activity calls are given as the source filed them. The calls were made as follows, unless noted: active = hit-call score of the fitted dose curve at least 0.9, where 1 is the maximum; inconclusive = response in the unintended direction; inactive = score below 0.9.

Experiment [1] deals with Cellular tumor antigen p53 (Homo sapiens) (UniProt P04637). Put plainly: TOX21_p53_BLA_p2_ratio: Tox21 HCT-116 p53 Agonism Beta-lactamase Assay, Ratio, Phase 2 (AID 2283592). An outline of the steps: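 Cleaved-to-uncleaved substrate ratio (460 vs 530 nm) measured in HCT116 cells with an inducible beta-lactamase reporter linked to p53 activity. Compounds incubated 16 h at 37C before 2 h room-temperature CCF4-AM loading.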
Sequence of Cellular tumor antigen p53 (Homo sapiens) (P04637 whole entry, looked up): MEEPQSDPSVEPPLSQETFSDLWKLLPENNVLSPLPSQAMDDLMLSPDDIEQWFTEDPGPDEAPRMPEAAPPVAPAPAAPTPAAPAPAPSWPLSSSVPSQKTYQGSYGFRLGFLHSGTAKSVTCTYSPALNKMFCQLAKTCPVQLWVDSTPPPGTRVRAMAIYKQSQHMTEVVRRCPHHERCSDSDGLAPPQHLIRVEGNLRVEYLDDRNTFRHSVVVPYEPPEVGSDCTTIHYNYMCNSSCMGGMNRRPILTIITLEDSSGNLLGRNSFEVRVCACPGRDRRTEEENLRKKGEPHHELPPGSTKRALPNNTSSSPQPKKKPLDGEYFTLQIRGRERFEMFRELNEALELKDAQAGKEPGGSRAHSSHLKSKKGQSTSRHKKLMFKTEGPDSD

Experiment [2] has the same target. Put plainly: TOX21_p53_BLA_p3_ratio: Tox21 HCT-116 p53 Agonism Beta-lactamase Assay, Ratio, Phase 3 (AID 2283596). An outline of the steps: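 Cells were seeded at 4000/well, rested 5 h at 37C, then dosed with DMSO compound solutions (217-fold dilution) for 16 h. CCF4-AM substrate was loaded for 2 h at room temperature, and the 460/530 nm emission ratio was fitted for gain of signal versus DMSO.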

Experiment [3] has the same target. The experiment is described as follows: TOX21_p53_BLA_p5_ratio: Tox21 HCT-116 p53 Agonism Beta-lactamase Assay, Ratio, Phase 5 (AID 2283599). An outline of the steps:
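Beta-lactamase reporter ratio (blue 460 nm over green 530 nm, 405 nm excitation) after 2 h CCF4-AM loading, in HCT-116 cells exposed 16 h at 37 C to compounds pinned at 217-fold dilution. Increases relative to DMSO baseline scored.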

Experiment [4] has the same target. The experiment is described as follows: TOX21_p53_BLA_p4_ratio: Tox21 HCT-116 p53 Agonism Beta-lactamase Assay, Ratio, Phase 4 (AID 2283601). An outline of the steps: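 Signal is the blue/green (460nm/530nm) ratio of cleaved versus uncleaved CCF4-AM substrate, read after 2 h substrate loading. Cells were HCT116 carrying the p53-responsive beta-lactamase reporter, dosed 16 h at 37C, 5% CO2; CellTiter-Glo measured in parallel.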

Experiment [5] concerns the target THRA (gene 7067) (UniProt P10827). Put plainly: TOX21_TRA_COA_Agonist_Followup_ratio: Tox21 Thyroid Hormone Receptor alpha Agonism through Coactivator Recruitment Follow-Up Assay, Ratio (AID 2283948; active = hit-call score of the fitted dose curve at least 0.9, where 1 is the maximum; inactive = score below 0.9). An outline of the steps:
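First, compound was incubated with 2.5 nM GST-TRα LBD in 0.10% BSA. Next, 200 nM fluorescein-SRC-2 and 2 nM Tb-anti-GST antibody were added. Finally, the 520:495 nm ratio was normalized to DMSO and T3 controls.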

The target in experiment [6] is THRB (gene 7068) (UniProt P10828). The experiment is described as follows: TOX21_TRB_BLA_Agonist_Followup_ratio: Tox21 Thyroid Hormone Receptor beta Agonism Beta-lactamase (BLA) Follow-Up Assay, Ratio (AID 2283954). An outline of the steps:
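Agonist mode: compounds (11-point, triplicate) incubated 18 h with HEK293T cells carrying GAL4-DBD/human TRβ-LBD and UAS-β-lactamase. Blue/green (460/530 nm) FRET ratio read after 2 h CCF4-AM loading; CellTiter-Glo viability run in the same plates.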

Experiment [7] shares this target. Put plainly: TOX21_TRB_COA_Agonist_Followup_ratio: Tox21 Thyroid Hormone Receptor beta Agonism through Coactivator Recruitment Follow-Up Assay, Ratio (AID 2283963; active = hit-call score of the fitted dose curve at least 0.9, where 1 is the maximum; inactive = score below 0.9). An outline of the steps: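 GST-TRb LBD 5.0 nM + 0.10% BSA + cpd; add fluorescein-SRC-2 200 nM / Tb anti-GST Ab 2 nM; TR-FRET ex 340, em 520:495; norm DMSO 0%, T3 100%.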
The target of experiment [8] is Retinoic acid receptor RXR-alpha (Homo sapiens) (UniProt P19793). Put plainly: TOX21_TR_RXR_BLA_Agonist_Followup_ratio: Tox21 Thyroid Hormone Receptor beta Retinoid X Receptor alpha (RXRa) Agonism Beta-lactamase (BLA) Follow-Up Assay, Ratio (AID 2283968). An outline of the steps: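 Read-out: blue/green (460:530 nm) FRET ratio from cleaved vs uncleaved CCF4 substrate, fitted for gain of signal relative to DMSO. Cells: HEK293T with RXRa-UAS-bla reporter; 16 h compound exposure, 11 concentrations, triplicate.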
Sequence of Retinoic acid receptor RXR-alpha (Homo sapiens) (P19793 whole entry, looked up): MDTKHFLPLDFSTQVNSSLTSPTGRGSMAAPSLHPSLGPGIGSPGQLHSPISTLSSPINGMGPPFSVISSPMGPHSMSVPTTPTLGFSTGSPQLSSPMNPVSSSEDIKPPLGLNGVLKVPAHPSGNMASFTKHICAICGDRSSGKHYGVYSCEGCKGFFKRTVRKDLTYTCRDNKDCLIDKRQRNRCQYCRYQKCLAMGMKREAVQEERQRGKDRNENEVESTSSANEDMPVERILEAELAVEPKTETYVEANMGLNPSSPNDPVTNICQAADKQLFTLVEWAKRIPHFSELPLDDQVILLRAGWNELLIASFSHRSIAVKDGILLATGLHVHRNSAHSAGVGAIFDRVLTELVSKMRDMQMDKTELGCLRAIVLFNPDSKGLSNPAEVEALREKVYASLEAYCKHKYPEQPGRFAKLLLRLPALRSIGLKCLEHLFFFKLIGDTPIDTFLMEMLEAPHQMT

The nature of experiment [9]: TOX21_p53_BLA_p5_viability: Viability Assessment in the Tox21 HCT-116 p53 Agonism Beta-lactamase Assay, Phase 5 (AID 2283600). An outline of the steps: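 Viability is taken from cellular ATP content, measured by luciferase luminescence in the same wells after the beta-lactamase ratio read. Cells are seeded at 4000 per well and exposed to DMSO-dissolved compounds, diluted 217-fold, for 16 h.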

Sequence of THRB (gene 7068) (P10828 whole entry, looked up, the tested form may be a part): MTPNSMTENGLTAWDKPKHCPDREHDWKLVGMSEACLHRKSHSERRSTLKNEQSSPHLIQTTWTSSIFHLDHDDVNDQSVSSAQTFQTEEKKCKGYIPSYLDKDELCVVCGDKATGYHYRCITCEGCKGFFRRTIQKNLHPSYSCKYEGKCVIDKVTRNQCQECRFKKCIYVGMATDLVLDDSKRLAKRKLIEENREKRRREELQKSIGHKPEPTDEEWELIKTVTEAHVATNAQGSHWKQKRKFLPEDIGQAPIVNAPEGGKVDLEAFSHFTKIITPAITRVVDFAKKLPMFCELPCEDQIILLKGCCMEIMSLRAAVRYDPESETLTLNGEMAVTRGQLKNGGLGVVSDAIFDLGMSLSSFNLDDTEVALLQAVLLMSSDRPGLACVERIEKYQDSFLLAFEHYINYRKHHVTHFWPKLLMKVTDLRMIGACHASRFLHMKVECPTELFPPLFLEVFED
Sequence of THRA (gene 7067) (P10827 whole entry, looked up, the tested form may be a part): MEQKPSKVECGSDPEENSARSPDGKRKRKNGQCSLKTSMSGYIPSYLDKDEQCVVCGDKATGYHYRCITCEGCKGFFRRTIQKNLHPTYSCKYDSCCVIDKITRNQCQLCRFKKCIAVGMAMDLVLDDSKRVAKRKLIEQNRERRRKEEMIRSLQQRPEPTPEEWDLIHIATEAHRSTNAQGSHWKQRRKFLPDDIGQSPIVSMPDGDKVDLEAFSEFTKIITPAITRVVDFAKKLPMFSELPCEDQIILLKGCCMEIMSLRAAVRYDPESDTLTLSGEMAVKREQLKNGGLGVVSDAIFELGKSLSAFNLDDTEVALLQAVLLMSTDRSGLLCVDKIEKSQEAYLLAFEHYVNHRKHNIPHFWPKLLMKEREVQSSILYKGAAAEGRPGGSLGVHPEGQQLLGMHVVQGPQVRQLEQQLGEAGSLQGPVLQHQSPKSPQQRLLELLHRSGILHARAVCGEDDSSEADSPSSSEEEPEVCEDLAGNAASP

Consider `C=CC(=O)OCC1CCCO1` (stereo unspecified), for which the outcome in [1], in [2], in [3] and in experiment [4] was inactive.
Consider `CN1C[C@H]2c3ccccc3Oc3ccc(Cl)cc3[C@@H]2C1`, for which the result in experiment [1], in experiment [3] and in [4] was inactive. In addition, the AC50 (usually the concentration giving half of the maximal activity seen) in experiment [2] was 43.8 µM (active).
Regarding `O=C(O)CCNC(=O)c1ccccc1`, the outcome in experiment [1], in experiment [2], in [3], in experiment [4] and in experiment [8] was inactive. Moreover, the figures for the concentration at half-maximal activity (AC50) in experiment [5], in experiment [6] and in [7] were 15.2 µM (active), 12.6 µM (active) and 16.1 µM (active), respectively.
As to `CC1=NN(c2ccc(C(=O)O)cc2)C(=O)C1`, the outcome in experiment [1], in experiment [2], in experiment [3] and in experiment [4] was inactive.
On to `CC(CN(C)C)CN1c2ccccc2CCc2ccccc21` (stereo unspecified), for which the result in experiment [1], in experiment [2] and in experiment [9] was inactive.
Take `CC1(C)S[C@@H]2[C@H](NC(=O)C(C(=O)Oc3ccc4c(c3)CCC4)c3ccccc3)C(=O)N2[C@H]1C(=O)O` (stereo partly specified): the outcome in experiment [1], in experiment [2], in experiment [3] and in experiment [4] was inactive.
With `COc1cc(Nc2c(C#N)cnc3cc(OCCCN4CCN(C)CC4)c(OC)cc23)c(Cl)cc1Cl`, the result in experiment [1] was inactive. Moreover, the results for the AC50 in [2], in experiment [3] and in experiment [4] were 17.8 µM (active), 10.9 µM (active) and 7.74 µM (active), respectively.
As to `FC1(F)C(F)(F)C(F)(F)C2(F)C(F)(F)C(F)(F)C(F)(F)C(F)(F)C2(F)C1(F)F` (stereo unspecified), the result in [1], in [2], in [3] and in experiment [4] was inactive.
In the case of `Cc1ccc(Cl)c(N)c1Cl`, the result in [1], in [2], in [3] and in experiment [4] was inactive.
As to `[O]=[Bi][O][Bi]=[O]`, the outcome in experiment [1], in experiment [2], in experiment [9] and in [4] was inactive.
As for `CCOc1cc(NC(C)=O)ccc1C(=O)OC`, the outcome in experiment [1], in [2], in experiment [9] and in experiment [4] was inactive.
As to `OCC(O)COc1ccc(Cl)cc1` (stereo unspecified), the outcome in experiment [1], in experiment [2] and in experiment [9] was inactive.
Consider `CCCOc1ccc2nc(NC(=O)OC)[nH]c2c1`, for which the result in [1], in [3] and in [4] was inactive. Besides, the half-maximal activity concentration (AC50) in experiment [2] is 0.24 µM (active).
Turning to `C[C@@H](N)C(=O)O`, the outcome in experiment [1], in [2], in experiment [9] and in experiment [4] was inactive.
For `CCOCC(O)COc1ccc(NC(=O)CC[S+](C)C)cc1` (stereo unspecified), the outcome in experiment [1], in experiment [2], in [3] and in [4] was inactive.
`CN1CCN(C(c2ccccc2)c2ccccc2)CC1`: the outcome in experiment [1], in experiment [2], in experiment [3] and in experiment [4] was inactive.

These data come from PubChem BioAssay (EPA / NIEHS).
